Source: the supplement of paper PMC4962491
± gives the standard deviation of the averaged measurements.

System: FaDu
Assay: mitochondrial oxygen consumption rate normalised to cell number, Z score vs plate DMSO wells; higher = higher oxygen consumption (negative = OCR reduction)
Details: treatment time 24 h, assay medium: 5 mM glucose, 5 mM pyruvate, 4 mM glutamine
Experimental: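 Secondary screen: FaDu cells were incubated 24 h with the top 130 primary hits at 0.08, 0.4, 2 or 10 uM. Mitochondrial-specific OCR (basal minus antimycin A) was measured on a Seahorse XF96 in medium with 5 mM glucose, 5 mM pyruvate and 4 mM glutamine and normalised to Hoechst cell number. OCR score = (OCR - mean of plate DMSO wells) / SD of plate DMSO wells. Three repeats.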
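Also: compound exposure in DMEM (4 mM L-glutamine, 5 mM glucose), antimycin A injected at 2 µM after the basal reading and its residual OCR subtracted from basal.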

## CCCCCCCCCCCCCCCC[n+]1ccccc1
0.08 µM
  mitochondrial oxygen consumption rate normalised: -1.4 ± 1.2
0.4 µM
  mitochondrial oxygen consumption rate normalised: -7.98 ± 1.3
2 µM
  mitochondrial oxygen consumption rate normalised: -12.98 ± 0.12

## CCN1C[C@]2(COC)[C@H](O)C[C@H](OC)[C@@]34[C@@H]5C[C@@]6(O)[C@H](OC(=O)c7ccccc7)[C@@H]5[C@@](OC(C)=O)([C@@H]([C@H](OC)[C@H]23)[C@@H]14)[C@@H](O)[C@@H]6OC
0.08 µM
  mitochondrial oxygen consumption rate normalised: -1.27 ± 0.64
0.4 µM
  mitochondrial oxygen consumption rate normalised: 0.916 ± 0.68
2 µM
  mitochondrial oxygen consumption rate normalised: -0.205 ± 0.67
10 µM
  mitochondrial oxygen consumption rate normalised: -1.19 ± 2.6

## O=c1[nH]c2ccccc2n1C1CCN(CCCC(c2ccc(F)cc2)c2ccc(F)cc2)CC1
0.08 µM
  mitochondrial oxygen consumption rate normalised: 0.0686 ± 1.5
0.4 µM
  mitochondrial oxygen consumption rate normalised: 0.719 ± 0.8
2 µM
  mitochondrial oxygen consumption rate normalised: -0.247 ± 1
10 µM
  mitochondrial oxygen consumption rate normalised: -2.41 ± 0.47

## CC[C@H]1CN2CCc3cc(OC)c(OC)cc3[C@@H]2C[C@@H]1C[C@H]1NCCc2cc(OC)c(OC)cc21
0.08 µM
  mitochondrial oxygen consumption rate normalised: -2.43 ± 0.17
0.4 µM
  mitochondrial oxygen consumption rate normalised: -3.08 ± 0.73
2 µM
  mitochondrial oxygen consumption rate normalised: -9.68 ± 0.42
10 µM
  mitochondrial oxygen consumption rate normalised: -11.8 ± 0.41

## S=C=NCc1ccccc1
0.08 µM
  mitochondrial oxygen consumption rate normalised: 0.549 ± 1.3
0.4 µM
  mitochondrial oxygen consumption rate normalised: 1.06 ± 1.3
2 µM
  mitochondrial oxygen consumption rate normalised: 0.157 ± 2.2

## CC(=O)Oc1ccc(Cl)c2cccnc12
0.08 µM
  mitochondrial oxygen consumption rate normalised: 1.68 ± 0.74
0.4 µM
  mitochondrial oxygen consumption rate normalised: 1.4 ± 1.5
2 µM
  mitochondrial oxygen consumption rate normalised: 1.41 ± 0.58
10 µM
  mitochondrial oxygen consumption rate normalised: -4.99 ± 1.8

## CC(C)[N+](C)(CCC(C(N)=O)(c1ccccc1)c1ccccc1)C(C)C
0.08 µM
  mitochondrial oxygen consumption rate normalised: -0.746 ± 1.7
0.4 µM
  mitochondrial oxygen consumption rate normalised: 0.934 ± 0.43
2 µM
  mitochondrial oxygen consumption rate normalised: 0.355 ± 1.3
10 µM
  mitochondrial oxygen consumption rate normalised: -0.361 ± 2

## COc1cc([C@@H]2c3cc4c(cc3[C@H](O)[C@H]3COC(=O)[C@H]23)OCO4)cc(OC)c1OC
0.08 µM
  mitochondrial oxygen consumption rate normalised: -0.539 ± 1.6
0.4 µM
  mitochondrial oxygen consumption rate normalised: -0.043 ± 0.98
2 µM
  mitochondrial oxygen consumption rate normalised: 0.427 ± 0.56
10 µM
  mitochondrial oxygen consumption rate normalised: -0.617 ± 1.2

## COc1ccc(Cc2nccc3cc(OC)c(OC)cc23)cc1OC
0.08 µM
  mitochondrial oxygen consumption rate normalised: 0.452 ± 1
0.4 µM
  mitochondrial oxygen consumption rate normalised: 1.06 ± 1.4
2 µM
  mitochondrial oxygen consumption rate normalised: 0.739 ± 0.59
10 µM
  mitochondrial oxygen consumption rate normalised: -0.208 ± 3.2

## C=C1C[C@@H]2[C@H](CC[C@]3(C)C(=O)CC[C@@H]23)[C@@]2(C)C=CC(=O)C=C12
0.08 µM
  mitochondrial oxygen consumption rate normalised: -0.364 ± 0.53
0.4 µM
  mitochondrial oxygen consumption rate normalised: 1.24 ± 0.73
2 µM
  mitochondrial oxygen consumption rate normalised: -0.149 ± 1
10 µM
  mitochondrial oxygen consumption rate normalised: 0.548 ± 0.94

## CC(=O)O[C@H]1C[C@H](O[C@H]2[C@@H](O)C[C@H](O[C@H]3[C@@H](O)C[C@H](O[C@H]4CC[C@@]5(C)[C@H](CC[C@@H]6[C@@H]5C[C@@H](O)[C@]5(C)[C@@H](C7=CC(=O)OC7)CC[C@]65O)C4)O[C@@H]3C)O[C@@H]2C)O[C@H](C)[C@H]1O[C@@H]1O[C@H](CO)[C@@H](O)[C@H](O)[C@H]1O
0.08 µM
  mitochondrial oxygen consumption rate normalised: -0.88 ± 0.81
0.4 µM
  mitochondrial oxygen consumption rate normalised: -3.22 ± 1.3
